A selection: hits, their analogues and other compounds. The true share with any hit is near 19%.
DT40 TDP1 no CPT – qHTS for Inhibitors of human tyrosyl-DNA phosphodiesterase 1 (TDP1): qHTS in cells in absence of CPT. DT40 Tdp1-/- hTDP1 cells, no CPT, ATP luminescence, 48 h. Potency, µM (doses to about 46.2 µM), for the others: top-dose activity change, negative = growth inhibition, actives largely listed as inhibitors. 420,000 compounds, 15% hits. AID 686978, 2013; also: potency is read from the fitted curve at half-maximal effect; nearly all actives have a fitted effect of over 55% in size
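Stably hTDP1-transfected Tdp1-null chicken DT40 cells were treated with library compounds minus camptothecin and grown for at least 48 hr at 37 °C, after which cellular ATP was quantified by luminescence.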
TDP1 cell CPT – qHTS for Inhibitors of human tyrosyl-DNA phosphodiesterase 1 (TDP1): qHTS in cells in presence of CPT; Potency, µM (doses to about 46.2 µM), without a hit: at the highest dose activity change, negative = growth inhibition, hits mostly inhibitors; 420,000 compounds, 12% hits; AID 686979, 2013; chicken DT40 Tdp1-/-;hTDP1 cells + 20 nM CPT, ATP luminescence, 48 h; also: potency is read from the fitted curve at half-maximal effect; nearly all actives have a fitted effect of over 55% in size
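Chicken DT40 Tdp1-/- cells complemented with human TDP1, 400 cells/well, exposed to compounds plus 20 nM camptothecin for at least 48 h at 37 C; viability read as ATP content by CellTiter-Glo luminescence.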
HT1080 IDH1KD tx – qHTS for induction of synthetic lethality in tumor cells producing 2HG: qHTS for the HT-1080-IDH1KD cell line; AID 686971, 2013; 360,000 compounds, 2% hits; Potency, µM (highest dose often 46.1 µM), without a hit: at the highest dose activity, negative = toxicity, actives largely listed as cytotoxic; HT-1080 IDH1 knockdown viability, ATP luminescence, 48 h;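 also: potency is read from the fitted curve at half-maximal effect; 0% = DMSO wells and -100% = cell-free medium wells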
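IDH1KD HT-1080 cells, 750/well, RPMI + 5% FBS; compound pinned after 2 h settling; 48 h, 37 °C; CellTiter-Glo luminescence; % activity normalised to DMSO and no-cell wells; curves fitted, classed by r2 and efficacy.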
IL-1B inflam inh – qHTS for Inhibitors of Inflammasome Signaling: IL-1-beta AlphaLISA Primary Screen. THP-1 LPS/ATP IL-1B secretion, AlphaLISA, 16 h; stronger effect = lower value. activity change, % at 57.5 µM. 360,000 compounds, 4.7% hits; in the data active = activity change below about -50%; inconclusive = mostly about -30% to -49%
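Secreted IL-1B measured by AlphaLISA bead assay after 16 h compound exposure of THP-1 cells; compounds (final up to 57.5 uM) added 1 h before LPS (250 ng/mL) and ATP (1.25 mM) stimulation; lower signal means less secretion.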
uPA generation – qHTS for Inhibitors of Cell Surface uPA Generation. cell surface uPA generation assay, qHTS. Potency, µM (series often up to 38.3 µM), for the others: top-dose activity change, negative = inhibition, most hits filed as inhibitors. 330,000 compounds, 0.31% hits. AID 540303, 2011; active = well fitted inhibition curve with a large enough effect; inconclusive = small, poorly fitted or top-dose-only effect; inactive = no such curve, though single readings can be large or run the other way; tested in mouse RAW 264.7 cells; also: potency is read from the fitted curve at half-maximal effect; nearly all actives have a fitted effect of over 55% in size
HT1080NT lethal – qHTS for induction of synthetic lethality in tumor cells producing 2HG: qHTS for the HT-1080-NT fibrosarcoma cell line | Potency, µM (titrated, usually from 46.1 µM), for the others: at the highest dose activity, negative = less viability, actives largely listed as cytotoxic | 360,000 compounds, 1.6% hits | AID 686970, 2013 | HT-1080-NT fibrosarcoma viability, CellTiter-Glo ATP luminescence, 48 h;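 also: NT is the 2HG producing partner of a matched IDH1 knockdown line; potency is read from the fitted curve at half-maximal effect; 0% = DMSO-treated cells and -100% = media-only wells without cells; nearly all actives have a fitted effect of over 55% in size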
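Viability of the 2HG-overproducing fibrosarcoma line after 48 hours of compound exposure at 37 degrees C was determined by luminescence with CellTiter-Glo, and concentration-effect curves were then fitted and categorized.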
Starred values were filed as active, the others as inactive; ? = inconclusive; nt = not tested or not shown; [ ] = remark or other dose. Unless noted, calls follow the shape of the dose curve; as a rule, active = well fitted curve in the direction sought with a large enough effect; inconclusive = small, poorly fitted or top-dose-only effect, or another doubt; inactive = no such curve, though single readings can be large; an effect the other way counts as inactive or inconclusive. Unless noted, % is scaled to controls: 0 for no effect and ±100 for the full control effect.

SMILES | DT40 TDP1 no CPT | TDP1 cell CPT | HT1080 IDH1KD tx | IL-1B inflam inh | uPA generation | HT1080NT lethal
Nc1c(Br)cc2c([nH]c(=O)c3ccccc32)c1Br | ? | ? | -9% | -4 | -1% | -5%
CCc1ccc([C@@H]2C[C@H]3[C@@H](CN2S(=O)(=O)c2ccc(C)cc2)C(=O)C[C@@H](c2cccc(Cl)c2)N3S(=O)(=O)c2ccc(C)cc2)cc1 | ? | -19% | -6% | 46 | nt | -9%
Cc1ccc(NC(=O)Cn2nnc(-c3ccccc3NC(=O)c3cccs3)n2)cc1 | 0.82µM* | 0.65µM* | 1.2µM* | 9 | -11% | 1.2µM*
CNC(=S)N/N=C/c1ccc(N(C)C)cc1 | ? | 5% | -1% | -20 | -2% | 9%
CCC(C)Sc1cccc(-c2nc3cnccn3c2NC2CCCCC2)c1 (stereo not drawn) | 16µM* | 21µM* | ? | 0 | -30% | ?
COc1ccc(/C=C2/NC(=O)CNC2=O)cc1 | -1% | -5% | 6% | -4 | 7% | 1%
Cc1ccc(S(=O)(=O)NCCC(=O)N2CCN(C/C=C/c3ccccc3)CC2)cc1 | 15µM* | ? | -12% | 22 | -12% | -4%
Fc1ccccc1Nc1c2c(nc3ccccc13)CCC2 | 21µM* | ? | nt | nt | nt | nt
COC(=O)c1cccc2c(C(=O)O)cc(-c3ccccc3)nc12 | -19% | 1% | 19% | 12 | 7% | 8%
Cc1cc(C)c2cc(C#N)c(NCCNC(=O)c3ccncc3)nc2c1 | -26% | ? | 27% | -13 | nt | 25%
Cc1cc(C)cc(C(=O)OCC(=O)NC(=O)NC2CCCC2)c1 | -6% | -17% | 5% | -6 | 9% | 11%
O=[N+]([O-])c1cc(Cl)ccc1N1CCN(c2cccc(C(F)(F)F)c2)CC1 | 9.2µM* | ? | 0% | ? | 2% | 2%
OC[C@@H]1CN(Cc2ccco2)C[C@H](n2cnc3c(NCc4ccc(F)cc4)ncnc32)O1 | -6% | -2% | 4% | 0 | nt | 18%
S=C(NCCN1CCOCC1)N1CCN(c2cccc(Cl)c2)CC1 | ? | -1% | -4% | -92* | -5% | -2%
Cc1onc(-c2c(F)cccc2Cl)c1C(=O)Nc1ccccc1N1CCOCC1 | 23µM* | ? | -13% | -17 | 6% | -11%
COc1ccc(Cl)cc1NC(=O)C(=O)NCc1ccncc1 | -27% | -16% | -1% | -52* | -8% | -1%
COc1ccc(-n2nc(C(=O)Nc3cc(C)ccn3)c3c4ccccc4n(C)c3c2=O)cc1 | -4% | -11% | nt | nt | nt | nt
O=C(CN1Cc2ccccc2OC(c2ccsc2)C1)NCC1OCCc2ccccc21 (stereo not drawn) | -31% | 26%[9.04 µM] | nt | nt | nt | nt
CC(C)(C)[C@@H]1CCC(=O)N(CC[C@H](Sc2ccccc2)c2ccccc2)CC1 | 21µM* | 16µM* | -27% | ? | -14% | -18%
CCCCNC(=O)c1ccc2c(c1)N=C(CC)c1ccccc1S2 | 4.6µM* | 4.1µM* | nt | nt | nt | nt
CCOc1ccc(NC(=O)CN2C(=O)C(c3ccccc3)=NC23CCC(C)CC3)cc1 (stereo not drawn) | 16µM* | 16µM* | nt | nt | nt | nt
Cc1ccc(S(=O)(=O)N(CC(=O)Nc2c(C)cccc2C)c2cccc(Cl)c2)cc1 | 15µM* | ? | nt | nt | nt | nt
CCN1CCN(CCCNC(=O)c2cc3c(s2)-c2c(C)cccc2OC3)CC1 | 5.8µM* | 4.6µM* | nt | nt | nt | nt
O=C(c1cccs1)N1CCN(Cc2cccc([N+](=O)[O-])c2)CC1 | -28% | 11% | 27% | -53* | -8% | 23%
CCNc1ccc(C(=O)OCC(=O)N(Cc2ccccc2)C(C)(C)C)cc1[N+](=O)[O-] | ? | 15µM* | 14% | 10 | 1% | 14%
SMILES | DT40 TDP1 no CPT | TDP1 cell CPT | HT1080 IDH1KD tx | IL-1B inflam inh | uPA generation | HT1080NT lethal
COc1ccc(NC(=O)c2cc3ccccc3cc2OC)cc1 | ? | 29µM* | 16µM* | -15 | 4% | 16µM*
CCOc1ccc(-c2ccc(NS(=O)(=O)c3ccc(C)cc3)cc2)nn1 | ? | 16µM* | nt | nt | nt | nt
O=C(CNC(=O)Cn1ccc2ccccc2c1=O)NCCCN1CCN(c2cccc(Cl)c2)CC1 | 26µM* | ? | -7% | ? | 2% | -8%
Cc1c(Nc2nc(-c3cccc([N+](=O)[O-])c3)cs2)c(=O)n(-c2ccccc2)n1C | -15% | -5% | -3% | -13 | 6% | 3%
Cc1ccc(NC(=O)N2CCN(c3nnc(C)c4c(C)n(-c5ccc(Cl)cc5)nc34)CC2)c(C)c1 | -17% | 1% | nt | nt | nt | nt
CCC1CN(CC(=O)NCc2cc(C)n(C)n2)Cc2cc(OC)ccc2O1 (stereo not drawn) | -3% | 18%[9.04 µM] | nt | nt | nt | nt
CCN(CC)C(=O)C1=C(C)N(Cc2ccc(F)cc2)C(=O)C(CC(=O)NCC2CCCCC2)C1 (stereo not drawn) | 21µM* | ? | -11% | -23 | nt | -11%
Cc1ccccc1C(=O)OCC(=O)Nc1cccc(S(=O)(=O)N2CCCCC2)c1 | ? | ? | 2% | 21 | nt | -8%
CC(=O)Nc1ccc(NC(=O)C(Cc2ccccc2)NC(=O)C2CCCCC2)cc1 (stereo not drawn) | -3% | -10% | 9% | 18 | 13% | 28%
O=C(/C=C\c1ccccc1OC(=O)c1ccccc1F)c1cc2ccccc2o1 | 15µM* | 8.2µM* | ? | -104* | -6% | 16µM*
C[N+](C)(CC#Cc1ccccc1)CC(=O)c1ccccc1 | 16µM* | 18µM* | 0% | -28 | -8% | -3%
O=C(Nc1ccccc1C(=O)O)c1cccc(NC(=O)c2ccccc2Cl)c1 | ? | -22% | 1% | 3 | -7% | 0%
Cc1nc2oc3c(NCc4ccccc4)ncnc3c2c2c1COC(C)(C)C2 | 18µM* | ? | -16% | ? | 2% | -16%
Cc1cccc(NC(=O)c2nc[nH]c2C(=O)Nc2cc(Br)ccc2F)c1 | 8.2µM* | 13µM* | 2% | -12 | nt | 11%
CCOc1ccc(NC(=O)N2CCN(Cc3ccc4c(c3)OCO4)CC2)cc1 | 2% | -7% | -2% | 0 | -7% | -3%
CCCCC1SC(N)=NC1=O (stereo not drawn) | -8% | 5% | 14% | -11 | 2% | 8%
